Source: PubChem BioAssay (National Center for Advancing Translational Sciences (NCATS))
POLI inh = blocks human DNA polymerase iota activity; Q9UNA4; Pol iota fluorescent replication assay, 10 min; Potency, µM (top dose mostly 115 µM), for the others: at the highest dose activity, negative = inhibition, most hits filed as inhibitors; actives 1% (n = 390,000); AID 588590
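Fluorescent replication assay read twice, at 0 min and 10 min after adding 50 nM (final) substrate. Enzyme (10 nM) and compounds were first incubated 15 min at room temperature; enzyme-free buffer wells were negative controls.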
Tb PGK inh = blocks T. brucei phosphoglycerate kinase; P07378; PGK/GAPDH coupled, Kinase-Glo luminescence, 60 min; Potency, µM (titrated, usually from 57.5 µM), without a hit: top-dose activity change, negative = inhibition, hits mostly inhibitors; actives 0.043% (n = 380,000); AID 602233; note: % is set by controls: 0 for no effect and ±100 for the full control effect; nearly all actives have a fitted effect of over 60% in size
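Recombinant glycosomal PGK reaction used 1,3-bisphosphoglycerate generated in-well by GAPDH (100nM final) in 100mM TEA pH 7.6, 5mM MgCl2, 0.01% Tween-20. After 60 minutes at room temperature, ATP was read by Kinase-Glo Plus luminescence end-point.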
POLB inh = blocks human DNA polymerase beta activity; AID 485314; Potency, µM (titrated, usually from 114 µM), for inactives: at the highest dose activity change, negative = inhibition, usual class: inhibitors; actives 1.3% (n = 340,000); Pol beta primer extension/strand displacement, fluorescence kinetic; note: % is set by controls: 0 for no effect and ±100 for the full control effect
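Pol beta (10 nM) and compounds were preincubated 15 min at room temperature, then 50 nM substrate (final) started primer extension/strand displacement. Reads were taken at 0 and 10 min; concentration-response data were fitted to a four-parameter Hill equation.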
Pol kappa inh = blocks human DNA polymerase kappa activity; purified Pol kappa, fluorescent DNA synthesis assay, 10 min; Potency, µM (titrated, usually from 107 µM), without a hit: at the highest dose activity, negative = inhibition, actives largely listed as inhibitors; actives 0.53% (n = 400,000); AID 588579; note: % is set by controls: 0 for no effect and ±100 for the full control effect
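Enzyme at 10 nM met test compounds for 15 min at room temperature. Substrate addition (50 nM final) began the reaction, which was monitored by fluorescence at 0 and 10 min.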
FEN1 inh = human FEN1 inhibition. P39748. Recombinant FEN1 flap cleavage, fluorescence, 15 min. Potency, µM (series often up to 114 µM), inactives show at the top dose activity change, negative = inhibition, usual class: inhibitors. actives 0.35% (n = 390,000). AID 588795; note: % is set by controls: 0 for no effect and ±100 for the full control effect; nearly all actives have a fitted effect of over 65% in size
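In this screen, 50 nM flap DNA substrate was added to 10 nM FEN1 pretreated with compound for 15 min at room temperature; cleavage was followed with reads at 0 and 15 min, and Hill fitting gave concentration–response parameters.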
POLH inh = inhibitors of human DNA polymerase eta | Q9Y253 | recombinant Pol eta, fluorescent DNA replication assay | Potency, µM (highest dose often 114 µM), without a hit: at the top dose activity change, negative = inhibition, hits mostly inhibitors | actives 1.2% (n = 390,000) | AID 588591; note: % is set by controls: 0 for no effect and ±100 for the full control effect
Target sequence (Q9Y253 whole entry, looked up): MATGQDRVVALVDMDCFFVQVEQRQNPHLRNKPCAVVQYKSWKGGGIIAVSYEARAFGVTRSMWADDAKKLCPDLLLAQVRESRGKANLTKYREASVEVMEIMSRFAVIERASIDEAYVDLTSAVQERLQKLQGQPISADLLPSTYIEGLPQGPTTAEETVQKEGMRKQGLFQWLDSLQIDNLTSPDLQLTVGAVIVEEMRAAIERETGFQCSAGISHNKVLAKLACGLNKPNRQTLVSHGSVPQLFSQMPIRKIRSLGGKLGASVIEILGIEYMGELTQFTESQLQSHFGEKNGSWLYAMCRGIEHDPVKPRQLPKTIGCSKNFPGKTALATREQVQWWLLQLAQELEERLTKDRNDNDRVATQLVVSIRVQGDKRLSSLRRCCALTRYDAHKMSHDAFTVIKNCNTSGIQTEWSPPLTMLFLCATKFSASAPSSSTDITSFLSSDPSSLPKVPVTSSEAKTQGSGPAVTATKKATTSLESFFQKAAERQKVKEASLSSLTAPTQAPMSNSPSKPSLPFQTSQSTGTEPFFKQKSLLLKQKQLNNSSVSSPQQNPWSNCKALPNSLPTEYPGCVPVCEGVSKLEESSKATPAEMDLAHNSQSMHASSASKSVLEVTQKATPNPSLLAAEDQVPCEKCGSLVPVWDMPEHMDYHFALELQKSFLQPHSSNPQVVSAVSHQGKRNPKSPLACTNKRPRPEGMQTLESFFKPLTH
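Pol eta at 10 nM preincubated with compounds 15 min at room temperature; reaction started with fluorescent substrate (50 nM final) and read kinetically at 0 and 10 min.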
* marks the source's active call; other numbers are inactive results; i = inactive; ? = inconclusive; . = not tested or not shown; ! = not confirmed by another sample; [ ] = dose if it differs, or a comment. A selection: hits, their analogues and other compounds. The true share with any hit is near 2.4%. Calls come from the whole dose curve; as a rule, active = well fitted curve in the direction sought with a large enough effect; inconclusive = small, poorly fitted or top-dose-only effect, or another doubt; inactive = no such curve, though single readings can be large; an effect the other way counts as inactive or inconclusive. Potency is the fitted concentration of half-maximal effect.

SMILES	POLI inh	Tb PGK inh	POLB inh	Pol kappa inh	FEN1 inh	POLH inh
COc1ccc(/C=C/c2nccc3c2[nH]c2ccccc23)cc1	10.4%	.	.	-13.3%	-26.3%	.
O=C(O)Cc1ccc2c(c1)N(S(=O)(=O)c1cccs1)CC(C(=O)O)O2 (configuration not stated)	30.8%	-3.8%	2.8%	-4.2%	-3.4%	2.3%
CCOc1ccc(CNC(=O)CCCn2nc(C)c3sc4ccccc4c3c2=O)cc1	89.1µM*	-9.3%	-24.6%	-26.5%	?	-1.5%
Cc1noc(/C=C/c2ccco2)c1S(=O)(=O)N1CCC(C(=O)N2CCc3ccccc3C2)CC1	44.7µM*	13.4%	-111.5%	-35.2%	3.3%	?
COc1cc(/C=C2\SC(=S)N(NS(=O)(=O)c3ccccc3)C2=O)ccc1O	31.6µM*	0.1%	-40.0%	-13.9%	-22.0%	?
CCC1=NN2C(=N)/C(=C\c3cccn3-c3ccc(C)cc3C)C(=O)N=C2S1	?	-3.6%	39.8µM*	-25.8%	?	50.1µM*
COc1ccc(/C=C/C(=O)NCCSCc2ccco2)cc1OC	70.8µM*	0.8%	-13.9%	-40.0%	16.0%	-29.1%
CN(C)CC/C=C1\c2ccccc2COc2ccc(CC(=O)O)cc21	.	.	.	-6.1%[60.1 µM]	.	.
O=C(COc1ccccc1C(=O)Nc1ccccc1)Nc1ccc(-c2ccccc2)cc1	-12.6%	.	.	-2.4%	-6.8%	.
CCCNC(=O)c1ccc2nc(-c3ccccc3)c(-c3ccccc3)nc2c1	4.8%	1.3%	-16.4%	-3.6%	-7.9%	-12.5%
CCCCCn1c(-c2ccc(OC)c(OC)c2)nc2ccccc21	15.7%	-9.9%	-1.6%	-4.3%	-2.2%	-14.0%
COc1cc(CNc2ccc(O)cc2)cc(Br)c1OCc1ccccc1F	28.2µM*	-4.9%	-29.1%	-36.4%	-16.3%	-17.1%
Cc1ccnc2ccc(N)cc12	92.6%	.	.	-2.6%	-6.8%	.
O=C1COc2ccc(C(=O)COC(=O)/C=C/c3ccco3)cc2N1	44.7µM*	-22.7%	.	?	-16.1%	?
O=C(O)CCc1ccc(-c2ccc(Br)cc2)n1Cc1ccco1	50.1µM*	-4.6%	?	-37.9%	0.2%	56.2µM*
COc1ccc(/C=C(/C(=O)N2CCCCC2C(=O)O)c2ccc(OC)c(OC)c2)cc1 (configuration not stated)	79.4µM*	-1.3%	.	4.1%	0.3%	-0.8%
C(=C/c1nccc2c1[nH]c1ccccc12)/c1ccc2c(c1)OCO2	0.8%	i	?	-14.4%	44.7µM*	-26.3%
CSc1ccc(/C=N/NC(=O)c2cc(O)cc(O)c2)cc1	24.0%	-5.6%	20.9%	-17.7%	-7.2%	-20.5%
COc1cccc2sc(Nc3nc(-c4cc5ccccc5oc4=O)cs3)nc12	?	-9.6%	35.5µM*	?	?	?
Cc1ccc(CN(C)C(=O)CCc2nc3sc4c(c3c(=O)[nH]2)CCCC4)o1	17.8µM*	-0.4%	25.1µM*	-40.1%	6.9%	22.4µM*
Cc1ccc(C(=O)NCC(=O)OCC(=O)c2c(N)n(C)c(=O)n(C)c2=O)s1	?	-5.8%	35.5µM*	-6.3%	5.6%	?
COc1cccc(C2C(=O)N(C3CCCCC3)CC(=O)N2Cc2ccc(Cl)cc2)c1 (configuration not stated)	-21.7%	-1.7%	3.3%	0.3%[60.1 µM]	6.4%	-21.5%
CC[C@@H](C)CN1C(=O)N[C@@H](CCc2ccccc2)C(C(C)=O)=C1C	20.9%	-0.5%	-0.2%	-20.8%	3.1%	-9.8%
COc1ccccc1OCCCSc1nc(-c2ccc(C(C)(C)C)cc2)nc2cc(=O)[nH]n12	?	-13.4%	?	?	-12.9%	79.4µM*
COc1ccc(N2CC(C(=O)Nc3ccc(S(=O)(=O)Nc4nccs4)cc3)CC2=O)c(OC)c1 (configuration not stated)	?	-0.7%	.	?	-8.2%	50.1µM*
SMILES	POLI inh	Tb PGK inh	POLB inh	Pol kappa inh	FEN1 inh	POLH inh
COc1ccc(C)cc1NC(=O)CSc1ccc(-c2ccco2)nn1	31.6µM*	-3.5%	-3.5%	?	7.5%	?
COc1ccc2c(c1)Cc1sc(NC(=O)c3cccc(Cl)c3)nc1-2	10µM*	i	0.8%	-8.3%[60.1 µM]	-5.0%	-15.9%
O=C(CCc1ccc(O)cc1)c1c(O)cc(O)cc1O[C@H]1OC(CO)C(O)C(O)C1O (some centres not stated)	.	.	.	-11.8%[60.1 µM]	.	.
CCCCCCSc1nc(O)c(C2OC(=O)c3c2ccc(OC)c3OC)c(=O)n1-c1ccccc1 (configuration not stated)	?	-5.3%	-20.2%	-27.4%	-6.0%	17.8µM*
CC(C)Oc1ccc(C(=O)N/N=C/c2ccc(-c3ccc(S(=O)(=O)Nc4ncccn4)cc3)o2)cc1	?	-13.8%	1.2%	44.7µM*	79.4µM*	2.82µM*
Cc1ccccc1-c1nc2c3c(-c4ccccc4)c(-c4ccccc4)oc3ncn2n1	-69.8%	-5.6%	-22.3%	-16.9%	8.8%	-25.6%
Cn1nnc(NC(=O)/C=C/c2ccco2)n1	49.7%	-2.9%	1.6%	1.4%	9.0%	-11.1%
O=C(Cn1ncc2c3ccccc3n(Cc3ccccc3)c2c1=O)N1CCCCCC1	27.2%	-3.5%	1.6%	-10.5%	4.3%	-20.8%
CCN(c1ccc(C)c(C)c1)S(=O)(=O)c1ccc2c(c1)CCN2C(=O)CCC(=O)O	7.0%	.	89.1µM*	8.2%	-15.8%	-11.6%
CCOCCCNC(=O)NC(CCC(C)C)c1c(-n2cccc2)sc2c1CCN(C)C2 (configuration not stated)	-24.1%	5.8%	-24.0%	-12.4%	2.4%	-9.5%
Cc1ccc(NC(=O)CSc2nc(-c3ccco3)nc3cc(=O)[nH]n23)cc1C	?	i	39.8µM*	?	0.7%	?
COc1cccc(NC(=O)CSc2nnc3[nH]c(=O)cc(-c4ccccc4)n23)c1	?	-2.2%	-15.5%	3.5%[60.1 µM]	-16.2%	11.0%
CCCCCC1C(=O)CCC1CC(=O)O (configuration not stated)	.	.	.	-3.4%[60.1 µM]	.	.
COC(=O)c1cc(-c2ccc(C)o2)nc2ccccc12	?	-7.2%	?	?	-11.9%	?
CC(=O)Nc1ccc(/C=C/c2nc3ccccc3s2)cc1	?	.	.	4.4%	?	.
Cc1ccc(-c2n[nH]c(=S)n2/N=C/C=C/c2ccccc2[N+](=O)[O-])cc1	?	-4.8%	31.6µM*	-11.7%	?	?
